# Assay results published in the supplement of paper PMC10515830.
# Structures can show the parent of a compound that is named as a salt.
# Tested on: Danio rerio larvae (5 dpf)
# Test: difference in habituation to acoustic stimuli vs DMSO (percentage points); higher = more habituation than DMSO
# Settings: 10 µM; exposure time 6 h
# Procedure, shortened: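 Wild-type 5 dpf zebrafish larvae in 96-well plates were given 100 µL egg water containing library compound at 10 µM final for 6 h. After 3 h of exposure, plates at 28.5 ℃ were photographed every 6 s during a 3-h programme of moving lines and 100 ms, 400Hz tones. Z-LaP Tracker (a DeepLabCut model) quantified each behaviour, averaged over 48 larvae per compound. Values are the compound mean minus the DMSO-vehicle control, in percentage points.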
row,SMILES,difference in habituation to acoustic stimuli
1,Cc1nc2n(c(=O)c1CCN1CCC(c3noc4cc(F)ccc34)CC1)CCCC2 [Risperidone],4.04
2,CC(C)c1c(C(=O)Nc2ccccc2)c(-c2ccccc2)c(-c2ccc(F)cc2)n1CC[C@@H](O)C[C@@H](O)CC(=O)O [Atorvastatin (calcium salt hydrate)],-0.794
3,N=C(N)NCCC[C@@H](NC(=O)[C@@H]1CCCN1C(=O)[C@@H]1CSSCCC(=O)N[C@@H](Cc2ccc(O)cc2)C(=O)N[C@@H](Cc2ccccc2)C(=O)N[C@@H](CCC(N)=O)C(=O)N[C@@H](CC(N)=O)C(=O)N1)C(=O)NCC(N)=O [Desmopressin (trifluoroacetate salt)],-4.29
4,CC(=O)OCC(CCn1cnc2cnc(N)nc21)COC(C)=O [Famciclovir],0.929
5,COC(=O)/C=C/C(=O)OC [Dimethyl fumarate],-2.23
6,CC(C)OC(=O)[C@H](C)N[P@](=O)(OC[C@H]1O[C@@H](n2ccc(=O)[nH]c2=O)[C@](C)(F)[C@@H]1O)Oc1ccccc1,1.16
7,CCN(CC)C(=O)[C@@]1(c2ccccc2)C[C@H]1CN [Levomilnacipran (hydrochloride)],-1.84
8,Cc1ccc(N(CC2=NCCN2)c2cccc(O)c2)cc1 [Phentolamine (mesylate)],5.59
9,COc1ccc(C[C@@H](C)NC[C@H](O)c2ccc(O)c(NC=O)c2)cc1 [Arformoterol (tartrate)],-7.89
10,COC(=O)[C@H]1[C@H]2C[C@@H]3c4[nH]c5cc(OC)ccc5c4CCN3C[C@H]2C[C@@H](OC(=O)c2cc(OC)c(OC)c(OC)c2)[C@@H]1OC [Reserpine],-7.61
11,CO[C@H]1/C=C/O[C@@]2(C)Oc3c(C)c(O)c4c(O)c(c(/C=N/N5CCN(C6CCCC6)CC5)c(O)c4c3C2=O)NC(=O)/C(C)=C\C=C\[C@H](C)[C@H](O)[C@@H](C)[C@@H](O)[C@@H](C)[C@H](OC(C)=O)[C@@H]1C [Rifapentine],6.16
12,CN(C)CCOC(C)(c1ccccc1)c1ccccn1 (stereo not given) [Doxylamine (succinate)],5.01
13,CC1=NN(c2ccc(C)c(C)c2)C(=O)/C1=N\Nc1cccc(-c2cccc(C(=O)O)c2)c1O [Eltrombopag],1.01
14,CN1C(CCl)Nc2cc(Cl)c(S(N)(=O)=O)cc2S1(=O)=O (stereo not given) [Methyclothiazide],2
15,Nc1ccc(O)c(C(=O)O)c1 [5-Aminosalicylic Acid],1.77
16,CCOc1cc(CC(=O)N[C@@H](CC(C)C)c2ccccc2N2CCCCC2)ccc1C(=O)O [Repaglinide],0.755
17,COc1ccc(Cl)cc1C(=O)NCCc1ccc(S(=O)(=O)NC(=O)NC2CCCCC2)cc1 [Glyburide (potassium salt)],-3.8
18,C#Cc1cccc(Nc2ncnc3cc(OCCOC)c(OCCOC)cc23)c1 [Erlotinib],-0.321
19,CCCc1c2oc(C(=O)O)cc(=O)c2cc2c(=O)cc(C(=O)O)n(CC)c12 [Nedocromil (sodium salt)],7.47
20,NCc1ccc(S(N)(=O)=O)cc1 [Mafenide],0.954
21,C[C@H]1O[C@H](O[C@H]2[C@H](O)[C@@H](O)[C@@H](O[C@H]3[C@H](O)[C@@H](O)C(O)O[C@@H]3CO)O[C@@H]2CO)[C@H](O)[C@@H](O)[C@@H]1N[C@H]1C=C(CO)[C@@H](O)[C@H](O)[C@H]1O (stereo not given in full) [Acarbose],-4.5
22,NC1=NCC2c3ccccc3Cc3ccccc3N12 (stereo not given) [Epinastine (hydrochloride)],4.49
23,CCCc1nc2c(C)cc(-c3nc4ccccc4n3C)cc2n1Cc1ccc(-c2ccccc2C(=O)O)cc1 [Telmisartan],-3.85
24,COc1ccc(-n2nc(C(N)=O)c3c2C(=O)N(c2ccc(N4CCCCC4=O)cc2)CC3)cc1 [Apixaban],4.29
25,Cc1c(O)c(=O)ccn1C [Deferiprone],-1.01
26,Nc1nc(Cl)nc2c1ncn2[C@H]1C[C@H](O)[C@@H](CO)O1 [Cladribine],-0.582
27,CC(=O)CC(c1ccccc1)c1c(O)c2ccccc2oc1=O (racemic) [(±)-Warfarin],-3.9
28,Nc1nc(O)c2ncn(CCC(CO)CO)c2n1 [Penciclovir],-1.73
29,CCCNC(C)C(=O)Nc1c(C)csc1C(=O)OC (stereo not given) [Articaine (hydrochloride)],0.219
30,COC(=O)C1=C(C)NC(C)=C(C(=O)OCC(C)C)C1c1ccccc1[N+](=O)[O-] (stereo not given) [Nisoldipine],-9.06
